PubChem BioAssay AID1850 (Southern Research Specialized Biocontainment Screening …, 2009)
Several values for one entry are separate records, joined by “and”; a condition that tells them apart may be missing. Equal values may be shown once. Screen size: about 310,000 compounds; about 1,000 (0.32%) were called active. How the calls were made is not given here. The list is a sample of the results. Potency and affinity values are given separately.

Assay: PhoP regulon inhibitors, Salmonella typhi PhoP promoter GFP reporter, confirmatory (AID 1850);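 further: 0% = induced wells with vehicle and 100% = uninduced wells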
Conditions: fluorescence, 4 h, at 50 µM, active compounds read high

SMILES	inhibition
Brc1ccccc1OCCNCc1ccccc1	11.4% (inactive)
COCCCNCCCOc1ccc(Cl)cc1Br	4.69% (inactive)
CCOc1ccccc1OCCCNCc1ccccc1	-6.34% (inactive)
CCN(CC)CCOCCOc1ccc(Cl)c2ccccc12	1.79% (inactive)
Cc1ccc(OCCOCCN(C)C)c(Cl)c1	2.62% (inactive)
Cc1cc(Br)ccc1OCCNCc1ccccc1	11.4% (inactive)
COCCNCCCOc1ccc(Br)cc1Cl	5.48% (inactive)
Clc1ccc(Cl)c(OCCCCNCc2ccccc2)c1	13.1% (inactive)
O=C(O)C1C2C=CC(C2)C1C(=O)NCCCN1CCCC1=O (stereo unspecified)	-1.57% (inactive)
Cn1c(Cn2c(=O)sc3ccccc32)nnc1SCC(=O)N1CCCC1	0.97% (inactive)
NS(=O)(=O)c1ccc(NCCCn2ccnc2)c([N+](=O)[O-])c1	9.73% (inactive)
Cc1ccc(NC(=O)CCC(=O)NNC(=S)Nc2ccc(F)cc2F)cc1C	-6.55% (inactive)
COc1cccc(NC(=O)CSC(N)=O)c1	-6.88% (inactive)
NNC(=O)C(=O)Nc1ccc(Cl)c(Cl)c1	-4.15% (inactive)
O=C(CSC1=NC(=O)C(c2ccccc2)C(=O)N1)Nc1ccccc1Cl (stereo unspecified)	7.4% (inactive)
Cc1ccc(NC(=O)CSCC#N)cc1Cl	-2.58% (inactive)
O=C(CCC(=O)N1CCCC1)Nc1ccc(Cl)c(Cl)c1	-7.42% (inactive)
CC(=O)NC1C(=O)N=C(SCC(=O)Nc2cccc(Cl)c2)NC1=O (stereo unspecified)	11.8% (inactive)
Cc1ccc(Cl)cc1NC(=O)CSC(N)=O	-1.36% (inactive)
NCCc1nnc(SCC(=O)Nc2cccc(Cl)c2)o1	5.27% (inactive)
O=C(CSc1ccccn1)N1CCCC(Nc2ccc(F)c(F)c2)C1 (stereo unspecified)	-15.8% (inactive)
CC(C)(C)OC(=O)NCc1ccc(CNC(=O)c2[nH]cnc2C(=O)N[C@@H](Cc2ccccc2)C(=O)OC(C)(C)C)cc1	-19.7% (inactive)
COc1ccc(CCC(=O)NNC(=O)Nc2cccc(Cl)c2)cc1	-3.45% (inactive)
Cc1cc(C(=O)Nc2cccnc2)no1	-7.65% (inactive)
N#CCSc1nc(-c2ccccc2)c2cc(Cl)ccc2n1	-0.85% (inactive)
COCCCn1c(=O)c2ccccc2n(Cc2cc(C(=O)OC)ccc2OC)c1=O	5.08% (inactive)

SMILES	inhibition
CCOC(=O)CC1C(=O)NCCN1C(=O)c1cccc(OC)c1 (stereo unspecified)	-7.55% (inactive)
COCCn1nnnc1C(c1ccc(OC)c(OC)c1)N1CCN(c2nc3ccccc3s2)CC1 (stereo unspecified)	-9.37% (inactive)
COc1ccccc1N1CCN(S(=O)(=O)CCNC(=O)C2CCCCC2)CC1	-2.35% (inactive)
N#CCSCC(=O)Nc1ccc(Cl)cc1	6.54% (inactive)
CCOc1ccc(NC(=O)CSC(N)=O)cc1	-9.69% (inactive)
O=C(N/N=C\c1ccc(O)c([N+](=O)[O-])c1)c1ccccc1-n1cccc1	-6.79% (inactive)
COc1ccc(N(CN2C(=O)c3ccccc3C2=O)C(=O)COc2ccc(Cl)cc2Cl)cc1	-5.69% (inactive)
CN(C)CCCN1c2ccccc2Sc2ccc(Cl)cc21	9.15% (inactive)
CN(C)CCCN1c2ccccc2CCc2ccccc21	8.39% (inactive) and 6.67% (inactive)
CCNS(=O)(=O)c1ccc(NC(=O)c2ccc(Cn3cc(Br)cn3)o2)cc1	-4.21% (inactive)
O=C(CCn1nc(-c2ccccc2)c2ccccc2c1=O)N1CCN(c2ccccc2)CC1	6.41% (inactive)
CC1CCN(C(=O)Cn2cnc3c(cnn3C(C)(C)C)c2=O)CC1	-6.14% (inactive)
Cc1nc(SCC(=O)c2ccccc2)[nH]c(=O)c1Oc1ccc(Cl)cc1	-6% (inactive)
COc1ccc(C2CC(=O)c3c(ccc4ccccc34)N2)cc1OC (stereo unspecified)	2.44% (inactive)
Cc1ncc(/C=C2\C(=O)Nc3ccccc32)[nH]1	-10.1% (inactive)
Cc1cccc(NC(=O)CSc2nc(=O)n3ccccc3n2)c1C	4.11% (inactive)
FC(F)(F)c1nnc(Nc2ccc(Cl)cc2)s1	13.5% (inactive)
Fc1ccc(Nc2nnc(C(F)(F)F)s2)cc1	-1.74% (inactive)
Cc1ccc(C(=O)N/C(N)=N/c2nc3ccccc3o2)cc1	-27.8% (inactive)
O=C(COC(=O)c1ccco1)NC(c1ccccc1)c1ccccc1	-14.2% (inactive)
CN(CC(=O)O)S(=O)(=O)c1ccc2c(c1)NC(=O)CC(=O)N2	12.4% (inactive)
COc1ccccc1CN1C[C@@H]2C[C@@H](c3ccccc3C)N3CCC[C@@]23C1=O	-4.27% (inactive)
COCCNc1nc(-c2cc(-c3ccccc3)on2)cc(C(C)C)n1	-5.87% (inactive)
Cc1c(C(=O)Nc2c(N)nc(SCC(=O)NCC3CCCO3)[nH]c2=O)cccc1[N+](=O)[O-] (stereo unspecified)	-5.44% (inactive)
CCOC(=O)C1CCN(C(=S)NC2CC3C=CC2C3)CC1 (stereo unspecified)	6.08% (inactive)
COc1ccc(-n2nc(C)cc2N)cc1	4.84% (inactive)

SMILES	inhibition
Cc1cccc(C(=O)NNC(=S)NC(=O)c2ccccc2)c1	18.6% (inactive)
O=C(NNC(=S)NC(=O)c1cccs1)c1ccc(O)cc1	-3.75% (inactive)
Cc1cccc(C(=O)NC(=S)NNC(=O)c2cccs2)c1	-3.39% (inactive)
COc1ccc(C(=O)NC(=S)NNC(=O)c2ccc(C)cc2)cc1	18.1% (inactive)
COc1ccc(C(=O)NNC(=S)NC(=O)c2ccc(OC)cc2)cc1	5.93% (inactive)
COc1ccc(C(=O)NNC(=S)NC(=O)c2ccc(Cl)cc2)cc1	4.94% (inactive)
Cc1ccc(CSc2nnc(-c3cccc(S(=O)(=O)N4CCOCC4)c3)n2CC(C)C)cc1	10.2% (inactive)
CCOC(=O)[C@@H]1CCNC[C@@H]1c1ccccc1	-2.58% (inactive)
CCC(C)Sc1nnc(NC(=O)c2ccco2)s1 (stereo unspecified)	-2.84% (inactive)
CC(C)(C)c1ccccc1N=Cc1ccc2ccccc2n1	-21.3% (inactive)
Cc1onc(-c2ccc(Cl)cc2)c1-c1ccnn1S(=O)(=O)c1cccc(C(F)(F)F)c1	-8.24% (inactive)
Cc1ccccc1NC(=S)N(Cc1cccnc1)Cc1ccccc1Cl	-8.27% (inactive)
CCOC(=O)C1CCN(Cc2c(F)cccc2Cl)CC1	-1.3% (inactive)
COc1ccc(C(=O)C2CCCN(C(=O)c3ccc(F)cc3)C2)cc1OC (stereo unspecified)	-6.1% (inactive)
O=C(Nc1ccc(F)cc1)c1cccnc1	-6.59% (inactive)
CCn1c2ccccc2c2cc(C3N=C(N)Nc4nc5ccccc5n43)ccc21 (stereo unspecified)	6.06% (inactive)
CCOC(=O)C1=C(C)Nc2nc3ccccc3n2C1c1ccccc1 (stereo unspecified)	-6.62% (inactive)
NC1=NC(c2ccc(Cl)cc2)n2c(nc3ccccc32)N1 (stereo unspecified)	-5.56% (inactive)
Cc1ccc(C2N=C(N)Nc3nc4ccccc4n32)cc1 (stereo unspecified)	-13.9% (inactive)
NC1=NC(c2ccccc2Cl)n2c(nc3ccccc32)N1 (stereo unspecified)	4.77% (inactive)
Cc1cccc(C2N=C(N)Nc3nc4ccccc4n32)c1 (stereo unspecified)	1.47% (inactive)
CCCCCOc1ccc(CSCCNC(=S)Nc2ccccc2)cc1	-18.1% (inactive)
CC(C)CN(C(=O)COC(=O)CSc1ccccc1F)c1c(N)n(Cc2ccccc2)c(=O)[nH]c1=O	4.09% (inactive)
COc1cc(C2/C(=C(\O)c3ccc4c(c3)CC(C)O4)C(=O)C(=O)N2CCN2CCOCC2)cc(OC)c1OC (stereo unspecified)	-7.62% (inactive)
CC(C)(C)NC(=O)/C(=C/c1ccccc1F)NC(=O)c1ccc([N+](=O)[O-])cc1	7.24% (inactive)
CC(C)NC(=O)NC(=O)CN1C(=O)NC2(CCc3ccccc3C2)C1=O (stereo unspecified)	-20.4% (inactive)

SMILES	inhibition
C/C=C/C(=O)Nc1nnc(C2CCCCC2)s1	-12.4% (inactive)
COC(=O)C1CCCCN1C(=O)c1ccc2oc(Cc3ccccc3)nc2c1 (stereo unspecified)	-3.48% (inactive)
COc1ccccc1CC(=O)NNS(=O)(=O)c1cccc([N+](=O)[O-])c1	-15.1% (inactive)
Oc1ccc(C[C@H]2CNCCN2CCC23CC4CC(CC(C4)C2)C3)cc1	-7.57% (inactive)
Oc1ccc(C[C@@H]2CNCCN2CC2CCCCC2)cc1	-6.54% (inactive)
c1ccc(C[C@H]2CNCCN2CCC23CC4CC(CC(C4)C2)C3)cc1	15.7% (inactive)
Oc1ccc(C[C@H]2CNCCN2CC2CCCCC2)cc1	-0.4% (inactive)
c1ccc(C[C@H]2CNCCN2CCCCC2CCCCC2)cc1	1.44% (inactive)
CCCCN1CCNC[C@H]1Cc1ccc(O)cc1	0.57% (inactive)
Nc1ccccc1SCC(O)Cn1ccc2ccccc21 (stereo unspecified)	0.67% (inactive)
CN1CCN(CCC(=O)Nc2cccc(F)c2)CC1	-7.12% (inactive)
CCOc1ccc(N(CC(=O)N2CCN(Cc3ccccc3)CC2)S(C)(=O)=O)cc1	1.84% (inactive)
COc1ccc(N2CCN(C(=O)c3ccc(CSc4ccccc4)cc3)CC2)cc1	3.8% (inactive)
CCC(=O)N1CCc2cc(S(=O)(=O)NCCC(=O)NCc3ccc(F)cc3)ccc21	5.61% (inactive)
CN(C(=O)Cc1c(C(=O)O)n(C)c2ccccc12)c1ccc(Cl)cc1	-0.76% (inactive)
CCOC(=O)C1CN(S(=O)(=O)c2ccccc2)C1	-1.91% (inactive)
CC(C)CC(NS(=O)(=O)c1cccc(C(=O)O)c1)C(=O)O (stereo unspecified)	-4.1% (inactive)
CSc1cccc(NC(=O)c2ccccc2N(C)S(C)(=O)=O)c1	3.99% (inactive)
CCc1nnc(NC(=O)[C@@H](NC(=O)c2ccc(C(C)(C)C)cc2)C(C)C)s1	-2.72% (inactive)
O=C(NNC(=S)NC(=O)c1cccnc1)c1ccc(F)cc1	15.9% (inactive)
COc1ccc(C(=O)NC(=S)NNC(=O)c2cnccn2)cc1OC	31.3% (inactive)
COc1cc(OC)cc(C(=O)NC(=S)NNC(=O)c2cnccn2)c1	-6.65% (inactive)
O=C(NC(=S)NNC(=O)c1cnccn1)c1ccc(Cl)cc1	10.3% (inactive)
